High-throughput results: PubChem BioAssay, Broad Institute
A selection follows.
aSyn UTR act: Activators working through SNCA 5'UTR binding (MLPCN); alpha-synuclein 5'UTR reporter, activators screen; activity score, % (tested at 7.5 µM), hits read low; 7.1% of 300,000 active; in the data active = activity score below about -60%
Large screens that a line does not name were inactive.

CCn1c(SCC(=O)Nc2ccc(C(C)=O)cc2)nc2ccccc21	aSyn UTR act -70.0
Cc1ccsc1/C=N\NC(=O)c1ccc2c(c1)OCO2	aSyn UTR act -96.9
O=C(Nc1ccc2c(c1)OCO2)Nc1ccc(F)cc1F	aSyn UTR act -138
COC(=O)c1c(-c2ccccc2)csc1NC1=NS(=O)(=O)c2ccccc21	aSyn UTR act -121.5
NC(=O)Nc1ccc2c(c1)OCCO2	aSyn UTR act -113
COc1ccc2c(C(=O)CN3CCC(C)CC3)c[nH]c2c1	aSyn UTR act -76
O=C(N/N=C/c1ccc([N+](=O)[O-])s1)c1cccc(Br)c1	none
Cc1cccc(NC2=NC(C)(C)N=C(N)N2)c1	none
Clc1ccccc1/C=N/Nc1cc(N2CCOCC2)ncn1	aSyn UTR act -151.3
Cc1ccc(NC(=O)O/N=C/c2ccc(N(C)C)cc2)cc1	aSyn UTR act -71
Cc1ccc(Oc2cc(C)nc(-c3ccccc3O)n2)cc1	aSyn UTR act -69
CN1N=C2c3ccccc3CCC2C1c1ccc(C(F)(F)F)cc1 (stereo not drawn)	aSyn UTR act -72
CCOC(=O)c1sc(=NC(=O)c2cccc(OC)c2)n(C)c1C	aSyn UTR act -182.6
O=C1CCCN1CCCNc1ncnc2c1cnn2-c1ccc(Cl)cc1	aSyn UTR act -152
Cn1ncc(Br)c1C(=O)Nc1ccc(Br)cn1	aSyn UTR act -89
Nc1nc2ccccc2cc1-c1cccs1	aSyn UTR act -121.1
COc1ccccc1-c1nnc(SCC(=O)OC(C)C)o1	aSyn UTR act -82.7
O=C(Nc1ccc2c(c1)OCO2)N1CCN(S(=O)(=O)c2ccc(Cl)cc2)CC1	aSyn UTR act -68
CC1(C)Cc2c(sc3nc(N/N=C/c4ccccc4)[nH]c(=O)c23)CO1	aSyn UTR act -78
O=S(=O)(/N=C(/Nc1ccccc1)c1ccccc1O)c1ccccc1	aSyn UTR act -79
CC1CCCCC1NC(=O)Cn1nnc2ccccc2c1=O (stereo not drawn)	none
O=C(CC1NCCNC1=O)Nc1ccc(Cl)c(Cl)c1 (stereo not drawn)	aSyn UTR act -92
O=C(Nc1ccc2c(c1)OCCO2)c1ccc(CN2CCOCC2)cc1	aSyn UTR act -148
Cc1ccc(C(=O)CC(=O)c2ccc(C(C)(C)C)cc2)cc1	aSyn UTR act -113
OCCNC(=S)Nc1ccc2c(c1)OCCO2	aSyn UTR act -91
Cc1ccc(O)c(C(=O)/C=C/c2ccc3c(c2)OCCCO3)c1	aSyn UTR act -188
CC(C)(C)c1ccc(OC(=O)N2CCOCC2)cc1	aSyn UTR act -111
CN(C)c1cccc(C(=O)NCC(c2ccco2)N(C)C)c1 (stereo not drawn)	aSyn UTR act -75.5
O=C(CCC1CCCC1)Nc1ccc(C(=O)NCc2cccnc2)cc1	none
CCNS(=O)(=O)c1ccc(NC(=O)Nc2ccccc2OC)cc1	aSyn UTR act -79.2
CCN(CC)CCCNC(=O)c1ccc2c3n(nc2c1)-c1ccc(Cl)cc1CO3	aSyn UTR act -246
Oc1c(CN2CCCCC2)cc(Br)c2cccnc12	none
O=C(CSc1nnc(-c2ccccc2Cl)o1)N1CCOCC1	aSyn UTR act -124
Cn1nc(-c2ccc(Cl)cc2)c2cc(C(=O)N3CCN(c4ccccc4)CC3)sc21	aSyn UTR act -65
O=C(Nc1ccccn1)c1sc2cc([N+](=O)[O-])ccc2c1Cl	aSyn UTR act -161
C=CCC1(CC=C)CCCN1C(=O)C1CCC(=O)N(CCc2ccccc2)C1 (stereo not drawn)	aSyn UTR act -180.7
O=C(N/N=C/c1cccc(F)c1)c1cc(-c2ccco2)nc2ccccc12	aSyn UTR act -120
CCOC(=O)c1csc(NC(=O)C2=COCCO2)n1	aSyn UTR act -87
N#C/C(=N\Nc1ccccc1F)C(=N)N1CCCCC1	aSyn UTR act -157.7
O=C(N/N=C1\C(=O)c2cccc3cccc1c23)c1ccc(O)cc1	aSyn UTR act -136.6
Cc1ccc2nc(-c3ccc(NS(=O)(=O)c4c(C)n(C)c(=O)n(C)c4=O)cc3)sc2c1	aSyn UTR act -94.4
CCOc1ccc(NC(=S)NC(=O)/C=C/c2ccc(Br)cc2)c([N+](=O)[O-])c1	aSyn UTR act -78.7
CCOC(=O)c1[nH]c2c(c1C)C(=O)CC(c1ccc(F)cc1)C2 (stereo not drawn)	none
CC(C)N1CC(O)=C(c2nc3ccccc3c(=O)[nH]2)C1=N	aSyn UTR act -75
Cc1cccn2c(CN(C)CCC3CCCCO3)c(C(=O)N3CCCCC3)nc12 (stereo not drawn)	aSyn UTR act -69
N#C/C(=C\c1ccco1)c1nc2ccccc2s1	aSyn UTR act -309
Cc1nc(SCC(=O)N2CCc3ccccc32)n[nH]1	aSyn UTR act -67.9
Cc1ccccc1Cn1nnc(-c2cccc(C(=O)O)c2)n1	aSyn UTR act -78.5
Cc1cc(C(=O)CSc2nnnn2C)c(C)n1Cc1ccco1	aSyn UTR act -109
Cc1nnsc1C(=O)N/N=C/c1ccc2ccccc2c1O	none
CC(=O)Nc1sc(NC(=O)c2ccc(Cl)cc2)nc1-c1cccs1	aSyn UTR act -72.9
Cc1noc(/C=C/Nc2ccc(F)cc2F)c1[N+](=O)[O-]	aSyn UTR act -174.8
CCOc1ccc(NC(=S)c2ccc3ccccc3n2)cc1	aSyn UTR act -67
CCOC(=O)CCSc1nc(C)c2cc(OC)ccc2n1	aSyn UTR act -123
O=C(Nc1cccc(/C=C/c2nc3ccccc3c(=O)[nH]2)c1)c1ccccc1Cl	aSyn UTR act -131.8
N/C(=N\OC(=O)c1cc(Cl)ccc1Cl)c1ccncc1	aSyn UTR act -229
CC1CCN(CC(CS(=O)(=O)c2ccc([N+](=O)[O-])cc2)N2CCC(C)CC2)CC1 (stereo not drawn)	aSyn UTR act -66
CC1CCC(NC(=O)c2ccc3snnc3c2)CC1 (stereo not drawn)	aSyn UTR act -86
Cc1ccn2cc(C34CC5CC(CC(C5)C3)C4)nc2c1	aSyn UTR act -83
COc1ccc(/C=N/Nc2nc3ccccc3s2)cc1O	none
CCOC(=O)c1csc(NC(=O)c2ccc3c(c2)OCCO3)n1	aSyn UTR act -78.5
CN(C)c1ccc(C2C3CCCc4ccccc4C3=NN2C)cc1 (stereo not drawn)	aSyn UTR act -134
Cc1cccc(-n2ncc3c(NCCCn4ccnc4)ncnc32)c1	aSyn UTR act -129
COc1ccc(/C=C/C(=O)OCC(=O)c2ccc3c(c2)NC(=O)CO3)c(OC)c1	none
Cc1ccccc1-n1c(SCC(=O)N/N=C/c2c(C)nn(-c3ccccc3)c2C)nc2ccccc2c1=O	none
Cc1cnc(C(=O)Nc2ccc(OC(F)(F)F)cc2)cn1	aSyn UTR act -239.5
COc1ccc(NC(=O)Cn2nnc(-c3ccccc3NC(=O)c3ccco3)n2)cc1	aSyn UTR act -117
O=C1C(Cl)=C(Nc2ccccc2)C(=O)c2ccccc21	aSyn UTR act -190
Cc1nc(NCCOc2ccccc2)sc1C(=O)Nc1ccccc1	aSyn UTR act -87.9
COc1ccc(CNc2nc3ccccc3s2)cc1OC	aSyn UTR act -141
CC(C)Nc1ncnc2c1cnn2-c1ccc(Cl)cc1	none
CSc1cccc(NC(=O)Nc2ccc(Cl)cc2)c1	aSyn UTR act -96.5
CCCCOc1ccc(C(=O)N=c2sccn2C)cc1OC	aSyn UTR act -164
Cc1ccc(CNc2ccc(N3CCOCC3)cc2)cc1	aSyn UTR act -107.5
CSCC(=O)N1CCC(n2nccc2NC(=O)c2ccc3c(c2)OCO3)CC1	aSyn UTR act -110
O=C(O)c1ccc(N/N=C/c2ccc(OC(=O)c3cccc(Cl)c3)cc2)cc1	none
COc1cccc(/C=N/Nc2cc(Cl)nc(C)n2)c1O	aSyn UTR act -100.1
Fc1ccc(-c2cn3cc(C(F)(F)F)cc(Cl)c3n2)cc1	aSyn UTR act -101
O=C(Cc1cccs1)NCc1ccc(Cl)cc1Cl	aSyn UTR act -155.4
Clc1ccc(SCc2cn3cccnc3n2)cc1	aSyn UTR act -64.4
Cc1cc(-c2n[nH]c(=S)n2/N=C/C(Cl)=C/c2ccccc2)n[nH]1	aSyn UTR act -164
COc1cccc(C(=O)NC(=S)Nc2ccc(N(C)C)cc2)c1	aSyn UTR act -185.4
